# PubChem BioAssay (NCATS)
# Calls of active or inactive are those of the source. The call rests on the fitted dose curve; in most records, active means well fitted curve in the direction sought with a large enough effect; inconclusive means small, poorly fitted or top-dose-only effect, or another doubt; inactive means no such curve, though single readings can be large; an effect the other way counts as inactive or inconclusive.
# Assay: Cellular Toxicity (caspase-3) HUV-EC-C (AID 656)
# Conditions: HUV-EC-C cells, caspase-3 activation (apoptosis), vehicle = 0, 100 µM tamoxifen = 100%; series mostly up to 92.2 µM
# Outline: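 Luminescent Caspase-Glo 3/7 readout after 16 h, 37 °C compound exposure of HUV-EC-C endothelial cells, 1000 per well, complete medium. AC50 derived by Hill fitting, with DMSO as baseline and 100 uM tamoxifen as full activation.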
row,Compound,outcome
1,C=CCc1ccc(OC)c(OC)c1,inactive
2,C=C(C)C1CC=C(C)C(O)C1 (stereo unspecified),inactive
3,CC1=C2[C@H](/C=C(\C)C(=O)O)CC[C@@H](C)[C@H]2CC1,inactive
4,CCCCCCCCCCCC(=O)O,inactive

# Assay: Cellular Toxicity (caspase-3) SHSY5Y (AID 657)
# Conditions: SH-SY5Y caspase-3 activation, DMSO zero, 10 µM staurosporine = 100%; series mostly up to 91.7 µM
# Outline: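 Luminescent Caspase-Glo 3/7 read-out, 1 hr room temperature, follows 16 hours of compound treatment of SH-SY5Y cells at 37 °C. Normalization: DMSO basal, 10 uM staurosporine as 100%; AC50 values from Hill-equation concentration-response fits.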
row,Compound,outcome
1,C=CCc1ccc(OC)c(OC)c1,inactive
2,C=C(C)C1CC=C(C)C(O)C1 (stereo unspecified),inactive
3,CC1=C2[C@H](/C=C(\C)C(=O)O)CC[C@@H](C)[C@H]2CC1,inactive
4,CCCCCCCCCCCC(=O)O,inactive

# Assay: Cellular Toxicity (caspase-3) MRC-5 (AID 659)
# Conditions: MRC-5 cells, luminescence, normalized: DMSO 0%, 10 µM staurosporine 100%; series mostly up to 91.7 µM
# Outline: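 Concentration-dependent caspase 3/7 activation is measured in human normal lung fibroblasts (MRC-5) following 16-hour treatment. AC50 values come from standard Hill-equation modeling of luminescence normalized to DMSO and 10 uM staurosporine.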
row,Compound,outcome
1,C=CCc1ccc(OC)c(OC)c1,inactive
2,C=C(C)C1CC=C(C)C(O)C1 (stereo unspecified),inactive
3,CC1=C2[C@H](/C=C(\C)C(=O)O)CC[C@@H](C)[C@H]2CC1,inactive
4,CCCCCCCCCCCC(=O)O,inactive

# Assay: Cellular Toxicity (caspase-3) Mesangial (AID 660);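 further: combined caspase 3 and 7 activity read by Caspase-Glo luminescence; cells exposed to compound for 16 h before the caspase read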
# Conditions: mesangial cells, normalized: DMSO 0%, 100 µM tamoxifen 100%; series mostly up to 91.7 µM
# Outline: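 Human renal glomerular mesangial cells, 1000/well, 5 h at 37 C before 16 h compound treatment. Caspase-Glo 3/7 luminescence after 20 min; normalized to DMSO and 100 uM tamoxifen, AC50 from Hill fit.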
row,Compound,outcome
1,C=CCc1ccc(OC)c(OC)c1,inactive
2,C=C(C)C1CC=C(C)C(O)C1 (stereo unspecified),inactive
3,CC1=C2[C@H](/C=C(\C)C(=O)O)CC[C@@H](C)[C@H]2CC1,inactive
4,CCCCCCCCCCCC(=O)O,inactive
